Consider 38 targets from the supplement of paper PMC10849652.

Targets with a hit are over-represented here; the source holds about 7,900 in all. About 0.6% of all pairs of compound and target were hits.

UniProt P35222, sequence (P35222 whole entry, looked up): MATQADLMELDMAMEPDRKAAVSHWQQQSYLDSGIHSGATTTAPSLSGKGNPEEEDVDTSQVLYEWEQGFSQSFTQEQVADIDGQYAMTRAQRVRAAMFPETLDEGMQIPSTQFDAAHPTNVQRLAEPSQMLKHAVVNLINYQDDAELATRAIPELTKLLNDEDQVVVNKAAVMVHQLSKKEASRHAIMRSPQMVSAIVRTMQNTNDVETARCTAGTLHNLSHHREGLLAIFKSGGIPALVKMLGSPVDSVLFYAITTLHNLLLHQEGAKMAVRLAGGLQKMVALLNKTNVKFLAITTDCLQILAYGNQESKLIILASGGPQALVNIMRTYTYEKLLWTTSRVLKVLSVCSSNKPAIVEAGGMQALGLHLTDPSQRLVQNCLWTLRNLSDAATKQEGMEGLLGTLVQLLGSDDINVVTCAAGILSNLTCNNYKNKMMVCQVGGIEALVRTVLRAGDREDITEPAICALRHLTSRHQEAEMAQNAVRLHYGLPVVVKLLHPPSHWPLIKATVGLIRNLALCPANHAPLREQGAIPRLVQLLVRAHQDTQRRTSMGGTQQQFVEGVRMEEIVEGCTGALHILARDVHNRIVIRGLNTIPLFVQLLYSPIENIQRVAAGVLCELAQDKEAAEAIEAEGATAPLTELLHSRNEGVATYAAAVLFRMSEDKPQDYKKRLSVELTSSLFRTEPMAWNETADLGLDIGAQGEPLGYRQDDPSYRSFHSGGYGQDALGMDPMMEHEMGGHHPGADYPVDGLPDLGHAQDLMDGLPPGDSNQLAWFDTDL
UniProt P24534, sequence (P24534 whole entry, looked up): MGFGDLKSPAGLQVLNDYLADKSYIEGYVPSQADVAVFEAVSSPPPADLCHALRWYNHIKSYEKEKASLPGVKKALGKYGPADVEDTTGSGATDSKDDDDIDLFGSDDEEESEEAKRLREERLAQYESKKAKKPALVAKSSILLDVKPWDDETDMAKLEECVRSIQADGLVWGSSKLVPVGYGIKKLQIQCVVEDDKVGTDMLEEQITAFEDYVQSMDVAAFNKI
UniProt Q9HBU6, sequence (Q9HBU6 whole entry, looked up): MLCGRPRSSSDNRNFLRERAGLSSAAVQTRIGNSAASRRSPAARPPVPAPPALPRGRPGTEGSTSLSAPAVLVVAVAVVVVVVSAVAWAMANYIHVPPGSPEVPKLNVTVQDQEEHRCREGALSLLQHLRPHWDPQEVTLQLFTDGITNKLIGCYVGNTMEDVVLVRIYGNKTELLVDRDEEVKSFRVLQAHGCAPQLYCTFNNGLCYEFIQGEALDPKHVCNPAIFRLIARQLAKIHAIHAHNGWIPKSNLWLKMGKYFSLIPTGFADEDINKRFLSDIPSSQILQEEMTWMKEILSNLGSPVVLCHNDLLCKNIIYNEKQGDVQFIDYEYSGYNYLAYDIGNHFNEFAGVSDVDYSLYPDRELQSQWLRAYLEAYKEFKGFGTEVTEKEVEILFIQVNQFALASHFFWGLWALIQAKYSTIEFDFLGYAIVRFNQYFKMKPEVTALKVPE
UniProt Q14689, sequence (Q14689 whole entry, looked up): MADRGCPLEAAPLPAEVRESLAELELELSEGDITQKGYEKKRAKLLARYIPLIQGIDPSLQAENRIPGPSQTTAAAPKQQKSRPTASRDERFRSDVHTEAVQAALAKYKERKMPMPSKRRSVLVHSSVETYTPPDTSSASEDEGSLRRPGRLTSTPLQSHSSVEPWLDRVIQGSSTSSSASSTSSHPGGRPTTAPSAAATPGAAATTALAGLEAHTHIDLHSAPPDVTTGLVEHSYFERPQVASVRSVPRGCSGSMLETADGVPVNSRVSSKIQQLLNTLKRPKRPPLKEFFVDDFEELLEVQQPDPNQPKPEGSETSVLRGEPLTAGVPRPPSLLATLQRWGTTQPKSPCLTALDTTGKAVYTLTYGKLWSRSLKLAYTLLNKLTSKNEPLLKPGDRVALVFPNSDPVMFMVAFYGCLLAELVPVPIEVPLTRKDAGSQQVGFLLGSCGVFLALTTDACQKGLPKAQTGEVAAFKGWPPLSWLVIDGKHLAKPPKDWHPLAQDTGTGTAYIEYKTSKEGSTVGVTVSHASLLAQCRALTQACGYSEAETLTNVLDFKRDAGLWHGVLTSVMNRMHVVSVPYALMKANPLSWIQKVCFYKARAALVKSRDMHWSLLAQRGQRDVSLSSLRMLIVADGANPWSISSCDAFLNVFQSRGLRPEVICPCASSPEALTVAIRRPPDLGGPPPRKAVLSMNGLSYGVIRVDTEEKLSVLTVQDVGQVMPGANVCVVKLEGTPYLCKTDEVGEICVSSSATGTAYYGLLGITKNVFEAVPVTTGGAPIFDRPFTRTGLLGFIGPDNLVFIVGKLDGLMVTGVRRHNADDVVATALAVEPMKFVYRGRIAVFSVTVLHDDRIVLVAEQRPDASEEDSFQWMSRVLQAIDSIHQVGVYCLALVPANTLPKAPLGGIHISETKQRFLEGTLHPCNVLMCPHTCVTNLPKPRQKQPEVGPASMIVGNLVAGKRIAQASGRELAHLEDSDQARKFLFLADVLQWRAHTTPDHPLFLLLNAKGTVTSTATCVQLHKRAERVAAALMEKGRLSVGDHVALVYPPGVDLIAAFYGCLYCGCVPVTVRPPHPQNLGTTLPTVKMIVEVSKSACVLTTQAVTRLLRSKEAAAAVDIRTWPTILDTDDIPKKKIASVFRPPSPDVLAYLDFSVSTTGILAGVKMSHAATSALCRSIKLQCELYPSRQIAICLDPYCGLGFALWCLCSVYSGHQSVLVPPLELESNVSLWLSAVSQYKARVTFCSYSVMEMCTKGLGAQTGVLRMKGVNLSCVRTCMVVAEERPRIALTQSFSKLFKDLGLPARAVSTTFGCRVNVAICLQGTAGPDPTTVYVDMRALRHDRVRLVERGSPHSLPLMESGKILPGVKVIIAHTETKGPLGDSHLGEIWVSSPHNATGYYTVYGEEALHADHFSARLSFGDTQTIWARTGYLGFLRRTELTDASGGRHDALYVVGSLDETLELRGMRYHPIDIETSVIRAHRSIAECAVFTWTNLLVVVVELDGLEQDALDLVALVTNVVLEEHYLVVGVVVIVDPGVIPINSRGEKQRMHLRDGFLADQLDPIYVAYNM
UniProt Q16643, sequence (Q16643 whole entry, looked up): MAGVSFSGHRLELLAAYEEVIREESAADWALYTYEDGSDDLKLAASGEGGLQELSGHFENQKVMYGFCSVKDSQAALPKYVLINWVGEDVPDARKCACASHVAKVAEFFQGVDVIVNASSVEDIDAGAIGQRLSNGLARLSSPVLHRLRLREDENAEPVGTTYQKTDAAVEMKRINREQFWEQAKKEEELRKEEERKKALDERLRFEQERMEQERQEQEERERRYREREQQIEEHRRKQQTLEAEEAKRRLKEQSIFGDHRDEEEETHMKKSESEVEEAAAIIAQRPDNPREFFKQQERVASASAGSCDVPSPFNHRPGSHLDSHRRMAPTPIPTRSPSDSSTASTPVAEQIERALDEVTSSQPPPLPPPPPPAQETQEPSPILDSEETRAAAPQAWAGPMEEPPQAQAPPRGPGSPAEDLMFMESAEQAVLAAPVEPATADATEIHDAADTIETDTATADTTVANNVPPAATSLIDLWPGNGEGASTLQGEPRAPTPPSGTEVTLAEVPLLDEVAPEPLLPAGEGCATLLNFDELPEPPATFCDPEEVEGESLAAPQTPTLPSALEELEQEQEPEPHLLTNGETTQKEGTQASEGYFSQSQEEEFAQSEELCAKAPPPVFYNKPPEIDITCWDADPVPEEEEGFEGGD
UniProt Q6UX04, sequence (Q6UX04 whole entry, looked up): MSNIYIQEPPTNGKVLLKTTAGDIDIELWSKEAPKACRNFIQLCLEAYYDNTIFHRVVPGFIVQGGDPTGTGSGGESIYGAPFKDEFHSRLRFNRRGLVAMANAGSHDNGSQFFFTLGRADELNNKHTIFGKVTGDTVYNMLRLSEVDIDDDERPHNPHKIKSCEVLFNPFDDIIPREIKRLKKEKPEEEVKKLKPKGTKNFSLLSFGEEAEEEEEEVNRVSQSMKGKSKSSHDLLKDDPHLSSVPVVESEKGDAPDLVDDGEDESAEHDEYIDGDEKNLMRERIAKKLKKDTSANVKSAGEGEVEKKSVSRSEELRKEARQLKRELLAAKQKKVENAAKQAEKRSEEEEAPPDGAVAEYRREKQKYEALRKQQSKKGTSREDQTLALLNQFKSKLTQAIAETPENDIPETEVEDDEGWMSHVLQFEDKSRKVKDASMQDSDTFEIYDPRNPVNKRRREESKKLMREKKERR
UniProt Q9H467, sequence (Q9H467 whole entry, looked up): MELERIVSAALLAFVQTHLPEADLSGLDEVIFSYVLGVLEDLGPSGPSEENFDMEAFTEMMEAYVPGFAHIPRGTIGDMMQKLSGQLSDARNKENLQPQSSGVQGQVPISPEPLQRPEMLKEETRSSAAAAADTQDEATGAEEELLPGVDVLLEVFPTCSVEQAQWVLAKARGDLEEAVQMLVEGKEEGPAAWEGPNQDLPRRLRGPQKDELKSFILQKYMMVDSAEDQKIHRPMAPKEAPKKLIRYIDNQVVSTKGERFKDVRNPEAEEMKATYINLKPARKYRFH
UniProt Q9NWS6, sequence (Q9NWS6 whole entry, looked up): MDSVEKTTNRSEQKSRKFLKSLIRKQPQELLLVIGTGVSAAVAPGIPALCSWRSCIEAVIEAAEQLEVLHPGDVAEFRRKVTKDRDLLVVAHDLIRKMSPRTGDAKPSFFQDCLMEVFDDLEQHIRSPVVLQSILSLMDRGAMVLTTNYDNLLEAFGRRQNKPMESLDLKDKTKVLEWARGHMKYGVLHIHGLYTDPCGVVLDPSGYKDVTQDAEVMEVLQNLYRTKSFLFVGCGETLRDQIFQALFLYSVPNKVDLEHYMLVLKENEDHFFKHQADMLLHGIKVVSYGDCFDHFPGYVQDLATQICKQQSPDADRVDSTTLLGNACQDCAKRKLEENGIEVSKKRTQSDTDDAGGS

Compound in the first assay: C[C@H](C1=CC=C(C=C1)C(=O)NC2=C3C=CNC3=NC=C2)N
The assay can be described thus: log2 fold change, soluble protein after heating vs DMSO (PISA); higher = thermal stabilisation; K562 cells, 10 uM, 30 min; active = over 0.2 and 3.5 SD of the protein, either way, in both replicates (recomputed). The method, boiled down:
(§1)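 K562 cells at 2×10^6 cells/mL were given 10 μM compound for 30 min. Aliquots then went through 3 min of heating across 48°C-58°C, were pooled, and were extracted in PBS with 0.5% NP-40 at 4°C, and the supernatant after 21,000xg for 90 min was quantified by TMTpro 16plex LC-MS/MS with channel sums equalised. Thermal stability relative to control samples, from duplicates, is given as log2 fold change.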
On to DDX39A (UniProt O00148), for which the log2 fold change is 0.002 (inactive).
On the same count and under the same terms, then DCAF10 (UniProt Q5QP82), with 0.017 (inactive); and EDC4 (UniProt Q6P2E9), with -0.092 (inactive); and EHD2 (UniProt Q9NZN4), with -0.008 (inactive).
The same measure, in the same setting: the figure for DNAH10 (UniProt Q8IVF4) is -0.055 (inactive); for ETNK1 (UniProt Q9HBU6) it is -0.032 (inactive); for DDX4 (UniProt Q9NQI0) it is 0.544 (inactive).
E2F4 (UniProt Q16254): the log2 fold change was -0.095 (inactive).
On to EFL1 (UniProt Q7Z2Z2), for which the log2 fold change was 0.016 (inactive).
On the same count and under the same terms, then EXTL2 (UniProt Q9UBQ6), with -0.227 (inactive); and ECPAS (UniProt Q5VYK3), with 0.081 (inactive); and EEF1AKNMT (UniProt Q8N6R0), with 0.111 (inactive).
Still for that read-out and setting: then DNAJC1 (UniProt Q96KC8), with 0.023 (inactive); and DHX40 (UniProt Q8IX18), with 0.03 (inactive); and ERLIN2 (UniProt O94905), with 0.068 (inactive).
Still for that read-out and setting: the figure for EED, A0A5F9ZI63 is 0.007 (inactive); for FAM118A (UniProt Q9NWS6) it is 0.036 (inactive); for CTNNB1 (UniProt P35222) it is -0.102 (inactive).
On to EXOC8 (UniProt Q8IYI6), for which the log2 fold change was 0.053 (inactive).
On the same count and under the same terms, then DDX5 (UniProt P17844), with 0.125 (inactive).
As to CTSB (UniProt P07858), the log2 fold change was -0.042 (inactive).
For FAM160B1 (UniProt Q5W0V3), the log2 fold change was -0.003 (inactive).
With DNAAF2 (UniProt Q9NVR5), the log2 fold change was 0.003 (inactive).
With DYNC1I2 isoform 5 (UniProt Q13409), the log2 fold change was -0.007 (inactive).
Same read-out and setting: the figure for CTSL (UniProt P07711) is 0.021 (inactive).
The same measure, in the same setting: then CWC27 (UniProt Q6UX04), with -0.001 (inactive).
As for EEF1B2 (UniProt P24534), the log2 fold change is 0.092 (inactive).
The same measure, in the same setting: the figure for DCUN1D1 (UniProt Q96GG9) is -0.067 (inactive); for CUEDC2 (UniProt Q9H467) it is -0.113 (inactive).
Still for that read-out and setting: then CUX1 isoform 3 (UniProt P39880), with -0.002 (inactive).
For DPYSL2 (UniProt Q16555), the log2 fold change was 0.023 (inactive).
Same read-out and setting: the figure for EXOC2 (UniProt Q96KP1) is 0.101 (inactive); for DIP2A (UniProt Q14689) it is -0.01 (inactive); for DHCR24 (UniProt Q15392) it is 0.056 (inactive).
On the same count and under the same terms, the figure for DBN1 isoform 3 (UniProt Q16643) is 0.044 (inactive).
For DPP8 (UniProt Q6V1X1), the log2 fold change is -0.048 (inactive).
Still for that read-out and setting: the figure for DDB1 (UniProt Q16531) is -0.039 (inactive); for FAM50A (UniProt Q14320) it is -0.06 (inactive).

Compound in the next assay: C[C@H](Nc1ncnc2nc[nH]c12)c1cc2cccc(Cl)c2c(=O)n1-c1ccccc1 [duvelisib]
Described as above. In outline: as §1
In the case of DDX39A (UniProt O00148), the log2 fold change was 0.051 (inactive).
Still for that read-out and setting: then DCAF10 (UniProt Q5QP82), with -0.046 (inactive); and EDC4 (UniProt Q6P2E9), with 0.003 (inactive); and EHD2 (UniProt Q9NZN4), with 0.048 (inactive).
The same measure, in the same setting: the figure for DNAH10 (UniProt Q8IVF4) is 0.077 (inactive); for ETNK1 (UniProt Q9HBU6) it is 0.075 (inactive).
In the case of DDX4 (UniProt Q9NQI0), the log2 fold change was 0.265 (inactive).
With E2F4 (UniProt Q16254), the log2 fold change was 0.027 (inactive).
Same read-out and setting: then EFL1 (UniProt Q7Z2Z2), with 0.002 (inactive).
The same measure, in the same setting: then EXTL2 (UniProt Q9UBQ6), with -0.015 (inactive).
Regarding ECPAS (UniProt Q5VYK3), the log2 fold change is 0.024 (inactive).
Consider EEF1AKNMT (UniProt Q8N6R0), for which the log2 fold change is -0.047 (inactive).
Take DNAJC1 (UniProt Q96KC8): the log2 fold change is 0.027 (inactive).
DHX40 (UniProt Q8IX18): the log2 fold change was 0.005 (inactive).
The same measure, in the same setting: the figure for ERLIN2 (UniProt O94905) is -0.032 (inactive); for EED, A0A5F9ZI63 it is 0.014 (inactive); for FAM118A (UniProt Q9NWS6) it is -0.006 (inactive).
For the target CTNNB1 (UniProt P35222), the log2 fold change was 0.086 (inactive).
As for EXOC8 (UniProt Q8IYI6), the log2 fold change is 0.004 (inactive).
Regarding DDX5 (UniProt P17844), the log2 fold change was 0.041 (inactive).
On the same count and under the same terms, then CTSB (UniProt P07858), with 0.016 (inactive); and FAM160B1 (UniProt Q5W0V3), with 0.117 (inactive).
On the same count and under the same terms, then DNAAF2 (UniProt Q9NVR5), with 0.019 (inactive).
On the same count and under the same terms, the figure for DYNC1I2 isoform 5 (UniProt Q13409) is 0.019 (inactive); for CTSL (UniProt P07711) it is -0.07 (inactive).
For the target CWC27 (UniProt Q6UX04), the log2 fold change is 0.144 (inactive).
For EEF1B2 (UniProt P24534), the log2 fold change is 0.04 (inactive).
On the same count and under the same terms, the figure for DCUN1D1 (UniProt Q96GG9) is 0.004 (inactive); for CUEDC2 (UniProt Q9H467) it is 0.048 (inactive).
The same measure, in the same setting: the figure for CUX1 isoform 3 (UniProt P39880) is 0.064 (inactive); for DPYSL2 (UniProt Q16555) it is 0.33 (inactive).
Still for that read-out and setting: the figure for EXOC2 (UniProt Q96KP1) is -0.081 (inactive).
On to DIP2A (UniProt Q14689), for which the log2 fold change is 0.071 (inactive).
Still for that read-out and setting: then DHCR24 (UniProt Q15392), with 0.027 (inactive); and DBN1 isoform 3 (UniProt Q16643), with -0.097 (inactive); and DPP8 (UniProt Q6V1X1), with 0.025 (inactive).
Consider DDB1 (UniProt Q16531), for which the log2 fold change was 0.02 (inactive).
For the target FAM50A (UniProt Q14320), the log2 fold change is -0.03 (inactive).
